Screening data deposited in PubChem BioAssay by The Scripps Research Institute Molecular Screening Center.
CHO-K1 Ca antag – counter-screen for M1 antagonists: effect in parental CHO-K1 cells; inhibition, % at 3 µM; ATP-induced calcium, Fluo-8 fluorescence; 360,000 compounds, 0.6% hits;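 active = inhibition above a per-plate cutoff, the plate's mean sample inhibition plus 3 SD, cut at about 24% in these data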;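 note: 0% = DMSO plus EC80 ATP and 100% = DMSO alone without ATP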
CHRM1 PAM – human CHRM1 positive allosteric modulation; AID 588819; 360,000 compounds, 0.088% hits; P11229; activation, % at 3 µM; CHO-K1 hM1, Fluo-8 calcium fluorescence, ACh EC20; 0% = ACh EC20, 100% = maximal ACh; in the data active = activation above about 19%, passing the limit was not always enough
Target sequence (P11229 whole entry, looked up): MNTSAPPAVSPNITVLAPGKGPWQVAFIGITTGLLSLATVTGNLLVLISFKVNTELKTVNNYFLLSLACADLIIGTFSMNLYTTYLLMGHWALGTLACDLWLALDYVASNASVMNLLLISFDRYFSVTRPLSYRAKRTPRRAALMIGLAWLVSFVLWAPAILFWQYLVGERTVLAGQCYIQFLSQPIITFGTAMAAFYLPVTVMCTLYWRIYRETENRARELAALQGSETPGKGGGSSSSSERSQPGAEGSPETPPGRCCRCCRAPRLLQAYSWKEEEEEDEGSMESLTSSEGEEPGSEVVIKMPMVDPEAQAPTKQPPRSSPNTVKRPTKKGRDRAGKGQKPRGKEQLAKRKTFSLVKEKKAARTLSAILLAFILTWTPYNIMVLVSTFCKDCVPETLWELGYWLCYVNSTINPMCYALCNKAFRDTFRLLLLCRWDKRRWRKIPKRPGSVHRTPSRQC
CHRM1 antagonist – blocks human M1 muscarinic receptor | 360,000 compounds, 1.3% hits | CHO-K1 hM1, Fluo-8 calcium fluorescence, ACh EC80 antagonist | AID 588852 | P11229 | inhibition, % at 3 µM;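 active = percent inhibition above its own plate's cutoff, namely the mean of that plate's compound wells plus 3 SD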;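 note: peak over basal fluorescence ratio during 140 s after agonist addition; 0% = ACh EC80 plus DMSO and 100% = DMSO alone without agonist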
CHO-K1 Ca ag – M1 agonist counterscreen hit in parental CHO-K1 cells; Fluo-8 calcium fluorescence; scaled to maximal ATP response, vehicle zero; activation, % at 3 µM; 360,000 compounds, 0.48% hits; in the data active = activation above about 15%;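 note: untransfected CHO-K1 host cells lacking M1 receptor as counterscreen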
CHO-K1 Ca PAM – counter-screen for M1 PAMs: effect in parental CHO-K1 cells. ATP EC20, Fluo-8 calcium fluorescence; 0% at ATP EC20, 100% at ATP max. activation, % at 3 µM. 360,000 compounds, 0.02% hits;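 active = activation above the run cutoff, the mean activation of all test compounds plus 3 SD, cut at about 40% in these data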;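 note: peak over basal fluorescence ratio in a 140 s read after ATP addition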
CHRM1 agonist – human M1 muscarinic receptor agonism | P11229 | CHO-K1 hM1, Fluo-8 calcium fluorescence, agonist mode; 0% DMSO, 100% acetylcholine EC100 | activation, % at 3 µM | 360,000 compounds, 0.33% hits | AID 588814;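 active = activation above the run's mean compound activation plus 3 SD, cut at about 16% in these data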;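 note: peak over basal fluorescence ratio within a 140 s kinetic read after compound addition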
Numbers without * were called inactive. The list is not random: actives were taken first. Their share in the collection is about 2.3%.

O=C1NC(=O)N(c2ccc(Cl)cc2)C(=O)/C1=C\c1ccc(Sc2nc3ccccc3[nH]2)o1 was read as CHO-K1 Ca antag 29*, CHRM1 PAM 1, CHRM1 antagonist -1, CHO-K1 Ca ag 8, CHO-K1 Ca PAM -16 and CHRM1 agonist 11.
For C1CN(P2(N3CC3)=NP(N3CC3)(N3CC3)=NP(N3CC3)(N3CC3)=N2)CCO1 (stereo unspecified) the results were CHO-K1 Ca antag -17, CHRM1 PAM 7, CHRM1 antagonist -6, CHO-K1 Ca ag 1, CHO-K1 Ca PAM 28 and CHRM1 agonist -2.
Screening Cc1ccccc1-n1c(-c2ccc([N+](=O)[O-])cc2)nc2ccccc2c1=O returned CHO-K1 Ca antag -2, CHRM1 PAM -29, CHRM1 antagonist 49*, CHO-K1 Ca ag 1, CHO-K1 Ca PAM 10 and CHRM1 agonist -10.
For CC(=NCCO)c1c(O)n(C2CCCCC2)c(=O)[nH]c1=O the results were CHO-K1 Ca antag -13, CHRM1 PAM 4, CHRM1 antagonist -1, CHO-K1 Ca ag 0, CHO-K1 Ca PAM 16 and CHRM1 agonist -2.
Screening O=c1c2ccccc2nc(-c2ccc([N+](=O)[O-])cc2)n1-c1ccccc1 returned CHO-K1 Ca antag -7, CHRM1 PAM -1, CHRM1 antagonist 7, CHO-K1 Ca ag 0, CHO-K1 Ca PAM 16 and CHRM1 agonist -5.
COc1cc(C(=O)OC2C[C@H]3CC[C@@H](C2)N3)ccc1O (stereo partly specified) was read as CHO-K1 Ca antag -14, CHRM1 PAM -27, CHRM1 antagonist 95*, CHO-K1 Ca ag 0, CHO-K1 Ca PAM 14 and CHRM1 agonist -10.
CCOC(=O)C1(CCOc2ccccc2)CCN(C(C)CSC)CC1 (stereo unspecified) was read as CHO-K1 Ca antag -15, CHRM1 PAM -10, CHRM1 antagonist 3, CHO-K1 Ca ag 4, CHO-K1 Ca PAM 24 and CHRM1 agonist -9.
`CN(Cc1cccc(-c2ccncc2)c1)C(=O)Oc1ccccc1Cl` gave CHO-K1 Ca antag 7, CHO-K1 Ca ag 13 and CHO-K1 Ca PAM -17.
For CCC(=O)c1c(O)n(C2CCCCCC2)c(=O)[nH]c1=O the results were CHO-K1 Ca antag 28*, CHRM1 PAM 1, CHRM1 antagonist -1, CHO-K1 Ca ag 0, CHO-K1 Ca PAM -6 and CHRM1 agonist -3.
`O=C(Cc1ccccc1)OCCN1CCCCC1` gave CHO-K1 Ca antag -2, CHRM1 PAM -20, CHRM1 antagonist 34*, CHO-K1 Ca ag 0, CHO-K1 Ca PAM 0 and CHRM1 agonist -6.
Screening O=C(COC(=O)Cc1ccccc1)NCCNC(=O)COC(=O)Cc1ccccc1 returned CHO-K1 Ca antag -3, CHRM1 PAM 4, CHRM1 antagonist -8, CHO-K1 Ca ag 0, CHO-K1 Ca PAM -4 and CHRM1 agonist -2.
COc1ccc(CN2Cc3cc(N4CCCCC4)ccc3-n3nncc3C2)cc1 was read as CHO-K1 Ca antag 8, CHRM1 PAM 1, CHRM1 antagonist -3, CHO-K1 Ca ag 0, CHO-K1 Ca PAM 2 and CHRM1 agonist -9.
`CC(O)C1C=CC=CC(=O)OC2CC3OC4C5OC5(C)C(O)CC4(COC(=O)C(O)C(C)CCO1)C2(C)C31CO1` (stereo unspecified) gave CHO-K1 Ca antag -12, CHRM1 PAM 8, CHRM1 antagonist -14, CHO-K1 Ca ag 1, CHO-K1 Ca PAM 16 and CHRM1 agonist -2.
For CCOC(=O)C1(CCOc2ccccc2)CCN(C2Cc3ccccc3C2)CC1 the results were CHO-K1 Ca antag -9, CHRM1 PAM -22, CHRM1 antagonist 46*, CHO-K1 Ca ag 3, CHO-K1 Ca PAM 11 and CHRM1 agonist -5.
Screening CC(=O)OC1CC2OC3C=C(C)CCC3(C)C1(C)C21CO1 (stereo unspecified) returned CHO-K1 Ca antag -6, CHRM1 PAM 6, CHRM1 antagonist -14, CHO-K1 Ca ag 0, CHO-K1 Ca PAM 7 and CHRM1 agonist 0.
`CC(=O)N1CCN(Cc2ccc(Cl)nc2)CC1` gave CHO-K1 Ca antag -6, CHRM1 PAM 28*, CHRM1 antagonist -2, CHO-K1 Ca ag 1, CHO-K1 Ca PAM 9 and CHRM1 agonist -3.
`CC1CN1c1cc2c(c3c1ccn3C)C1CCC2C1` (stereo unspecified) gave CHO-K1 Ca antag 11, CHRM1 PAM 26*, CHRM1 antagonist -47, CHO-K1 Ca ag 0, CHO-K1 Ca PAM 14 and CHRM1 agonist 0.
Screening Cc1ccc(C(=O)C2CN3CCC2CC3)cc1 (stereo unspecified) returned CHO-K1 Ca antag -9, CHRM1 PAM -7, CHRM1 antagonist 28*, CHO-K1 Ca ag 0, CHO-K1 Ca PAM 16 and CHRM1 agonist 1.
For COc1ccc(-n2nnnc2C(c2cccs2)N2CCC3(CC2)C(=O)NCN3c2ccccc2)cc1 (stereo unspecified) the results were CHO-K1 Ca antag 16, CHRM1 PAM 1, CHRM1 antagonist -15, CHO-K1 Ca ag 0, CHO-K1 Ca PAM -3 and CHRM1 agonist 1.
NC(Cc1ccc(F)cc1)c1csc(Nc2ncccn2)n1 (stereo unspecified) was read as CHO-K1 Ca antag -12, CHRM1 PAM 2, CHRM1 antagonist -7, CHO-K1 Ca ag 1, CHO-K1 Ca PAM 7 and CHRM1 agonist 4.
`NNC(N)=O` gave CHO-K1 Ca antag -1, CHRM1 PAM -22, CHRM1 antagonist 2, CHO-K1 Ca ag 2, CHO-K1 Ca PAM 6 and CHRM1 agonist 16*.
For O=C1NC(=O)C(=Cc2ccc(Sc3ccccc3)o2)C(=O)N1 the results were CHO-K1 Ca antag 0, CHRM1 PAM 4, CHRM1 antagonist 0, CHO-K1 Ca ag 1, CHO-K1 Ca PAM 1 and CHRM1 agonist -5.
O=c1c2ccccc2nc(-c2ccccc2)n1-c1ccncc1 was read as CHO-K1 Ca antag 31*, CHRM1 PAM 7, CHRM1 antagonist 10, CHO-K1 Ca ag 0, CHO-K1 Ca PAM -4 and CHRM1 agonist -1.
COc1cc(C(=O)OC2C[C@H]3CC[C@@H](C2)N3C)ccc1O (stereo partly specified) was read as CHO-K1 Ca antag -10, CHRM1 PAM -4, CHRM1 antagonist 0, CHO-K1 Ca ag 1, CHO-K1 Ca PAM 8 and CHRM1 agonist -10.
Cc1ccc(CN2Cc3ccc(Br)cc3-n3nncc3C2)cc1 was read as CHO-K1 Ca antag 8, CHRM1 PAM -9, CHRM1 antagonist 8, CHO-K1 Ca ag 0, CHO-K1 Ca PAM 1 and CHRM1 agonist -11.
Screening CN(Cc1cccc(-c2ccncc2)c1)C(=O)Oc1ccccc1Cc1ccccc1 returned CHO-K1 Ca antag 24*, CHO-K1 Ca ag 12 and CHO-K1 Ca PAM -8.
For COc1cccc(C(c2nnnn2C2CCCCC2)N2CCC3(CC2)C(=O)NCN3c2ccccc2)c1OC (stereo unspecified) the results were CHO-K1 Ca antag -32, CHRM1 PAM 6, CHRM1 antagonist -24, CHO-K1 Ca ag 3, CHO-K1 Ca PAM 33 and CHRM1 agonist 2.
